Source: PubChem BioAssay AID1578 (Sanford-Burnham Center for Chemical Genomics, 2009)
About 3,000 (1%) of roughly 290,000 compounds were called active. No stated cut-off is given here; in the data, active means inhibition mostly above about 36% (no sharp cut-off); inactive means mostly below about 34%. This excerpt belongs to a sample that is enriched for actives.

experiment: NOD1 signaling inhibitors, primary screen, cell-based, luminescence, uHTS (AID 1578); settings: NOD1-driven NF-kB luciferase reporter cells, at 4 µM, active compounds read high;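 further: HEK-293T reporter cells stimulated with the NOD1 agonist gamma-tri-DAP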

inhibition, inactive:
COc1ccc(C(=O)CSc2n[nH]c(N)n2)cc1 -10%
C=CCN1C(=O)/C(=C2/C(=O)N(CC(=O)O)c3ccccc32)S/C1=N/c1nccs1 -5.4%
c1ccc(Nc2ccnc(Nc3ccccc3)n2)cc1 8.8%
COc1ccc(C(=O)NNC(=O)C(=O)/C=C(\O)c2ccc(C)cc2)cc1 0.6%
Cc1ccc(C(=O)CSc2ncnc3sc4c(c23)CCC(C)C4)cc1 (stereo unspecified) -2.7%
Cc1ccc(NCc2cccnc2)c(Br)c1 -14.3%
CCC1Oc2ccc(C)cc2N(CC(=O)N(Cc2ccncc2)Cc2ccco2)C1=O (stereo unspecified) -36.7%
COC(=O)c1cccc(NC(=O)Cc2ccc(OC)cc2)c1C -11.4%
COC(=O)COc1cccc2c(=O)n(CC(=O)NCCc3ccccc3)ccc12 -38.1%
O=C(Cc1ccc([N+](=O)[O-])cc1)NCc1ccc2c(c1)OCO2 -15.5%
c1ccc(COn2nnc3ccccc32)c(COn2nnc3ccccc32)c1 -7.5%
COc1ccc2oc(C(=O)NC(C)(C)C)c(C)c2c1 -42.6%
Cn1cc(C(=O)NS(=O)(=O)Nc2ccc(Br)cn2)c2ccccc21 -29%
COc1cc(/C=C2\COC/C(=C\c3ccc(O)c(OC)c3)C2=O)ccc1O 0%
CCN(CC)c1nc(N)nc(N(c2ccccc2)c2ccccc2)n1 13.6%
O=C(CN1CCN(S(=O)(=O)c2ccc(Cl)cc2)CC1)c1ccc(O)c(O)c1 -30.9%
Cc1ccc(O)c(C(=O)c2cc(C#N)c(=O)n(C(C)c3ccccc3)c2)c1 (stereo unspecified) -4.6%
CCc1ccc(/C=C/c2c[nH]c3ccccc23)[n+](CC)c1 -7.1%
Cc1ccc(C)c(C(=O)CN2Cc3ccccc3C2=O)c1 -5.3%
COC(=O)C1=C(C)Nc2c(c(=O)n(C)c(=O)n2C)C1c1cccnc1 (stereo unspecified) -10.6%
CC(C)c1ccc(C(=O)NCc2ccc(Cl)cc2)cc1 -22.8%
CNC(=S)NCCc1ccc(OC)c(OC)c1 24.7%
COc1ccc(-c2noc(CCC(=O)NCCc3ccccc3)n2)cc1OC -7.8%
CCOC(=O)N1CCN(S(=O)(=O)c2cc(Br)cnc2N)CC1 10.4%
CCOc1cccc(N2C(=O)CC(NCc3ccc(S(N)(=O)=O)cc3)C2=O)c1 (stereo unspecified) -9.2%
c1ccc(-c2noc(-c3ccno3)n2)nc1 -2.2%
Cc1ccc2oc(/N=C(\N)NC(=O)C3CC3)nc2c1 -13.8%
O=C(CCl)Nc1ccccc1Sc1ccccc1 21.3%
CN=c1scc(-c2ccccc2Br)n1/N=C/c1ccc[nH]1 12.4%
Cc1cccc(CC(=O)OCn2nnc3ccccc3c2=O)c1 -15.8%
CCN(CC)S(=O)(=O)c1cc([N+](=O)[O-])ccc1NNC(=O)Nc1ccc(F)cc1 2%
CN(C)C(=O)c1ccc(NS(=O)(=O)c2ccc3c(c2)OCCO3)cc1 -34.8%
CCn1c(CC(=O)Nc2ccc(OC)cc2)nnc1SCC(=O)N1CCOCC1 -21.2%
Cc1ccc(C(=O)N2CCN3C(=O)c4ccccc4C23c2ccc(Cl)cc2)cc1 (stereo unspecified) -52.7%
C=C(C)[C@@H]1CCC2(C(=O)O)CC[C@]3(C)[C@H](CC[C@@H]4[C@@]5(C)CCC(=O)C(C)(C)[C@@H]5CC[C@]43C)[C@@H]12 (stereo partly specified) 48.4%
CCOC(=O)CON1C(=O)C(=O)N(OCC(=O)OCC)C2CCCCC21 (stereo unspecified) -26.3%
CC(=O)n1cc(Nc2ccc([N+](=O)[O-])cc2)c2ccccc21 -18%
COc1cccc(C(C)NC(=S)NCc2ccc(F)cc2)c1 (stereo unspecified) 20.3%
COc1ccc(CNC(=O)CN2CCN(c3cccc(C)c3C)CC2)cc1 -3.6%
COc1ccc(Cl)cc1NC(=O)N(C)Cc1c(C)nn(C)c1C -24.6%
O=C(O)CCCN1C(=O)/C(=C\c2ccco2)SC1=S -3.5%
Cn1c(=O)c2c(nc(N3CCN(c4ccc([N+](=O)[O-])cc4)CC3)n2C)n(C)c1=O 0.8%
O=C(NCc1nc(-c2ccc(C(F)(F)F)cc2)no1)Nc1ccc(F)cc1F 3.8%
Cn1c(N)c(C(=O)CCl)c(=O)n(Cc2ccccc2)c1=O 43.7%
O=C(O)c1ccccc1-n1cccc1C(=O)O -9.5%
O/N=C/c1ccccc1Oc1ccccc1 22.6%
CC1C(=NO)C(C)C(c2ccc(N(C)C)cc2)NC1c1ccc(N(C)C)cc1 (stereo unspecified) 4%
C=CCNC(=S)N/N=C/c1ccc(C(C)(C)C)cc1 3.2%
COC(=O)Cc1c(C)c2ccc(OC3CCCCC3=O)c(C)c2oc1=O (stereo unspecified) -8.8%
c1ccc(SCc2cn(C[C@H]3CC[C@@H]([C@@H]4CC[C@H](Cn5cc(CSc6ccccc6)nn5)O4)O3)nn2)cc1 22.8%
Cc1ccc(C(=O)CSc2nnc3ccccn23)c(C)c1 18.8%
C#CCNC(=O)C1=C[C@@H](c2cn(C(C)=O)c3ccccc23)C[C@@H](OCc2ccc(CO)cc2)O1 -23.5%

inhibition, active:
O=C(NCc1ccccc1)C1CCCC1 67.7%
CCOC(=O)c1ccc2ncc(C(=O)OCC)c(Nc3ccc(N4CCOCC4)cc3)c2c1 107%
COCc1cc(N2CCOCC2)nc(SCc2ccc(Cl)cc2)n1 52.1%
O=C(c1ccc(-c2ccccc2)cc1)N1CCN(c2nc3ccccc3o2)CC1 35.5%
CN1C2=CC=CC=CC2=[N+](C)C12C([N+](=O)[O-])=CC(=[N+]([O-])[O-])C=C2[N+](=O)[O-] (stereo unspecified) 57.4%
CC(C(=O)NC1CCCC1)N(C(=O)Cn1nnc(-c2ccc(F)cc2)n1)c1ccccc1F (stereo unspecified) 82.7%
O=C(NC(=S)Nc1cccc2[nH]ncc12)c1ccccc1 68.4%
Cc1cc(C(F)(F)F)c(C#N)c(SCC(=O)Nc2nc3cc(Br)ccc3s2)n1 67.4%
Oc1ccc(N=Nc2ccc3c(c2)OCCO3)c2ncccc12 106%
